In the library only some 12% were active in any assay of this set; here they are far more common.
Pf growth 48h – P. falciparum growth inhibition at 48 hours (one generation); P. falciparum luciferase growth in erythrocytes, 48 h; Potency, µM (titrated, usually from 28.7 µM), for inactives: top-dose activity change, negative = inhibition, usual class: inhibitors; 310,000 compounds, 5.9% hits; further: on the % scale 0 is the no-effect control and ±100 the full control effect
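Read-out is firefly luciferase luminescence from an integrated reporter in P. falciparum, so falling signal marks reduced parasite growth. Infected erythrocytes were at 2% hematocrit and 0.1% parasitemia (final) in Albumax-supplemented RPMI 1640.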
Pf growth 96h – P. falciparum growth inhibition at 96 hours | 320,000 compounds, 6.9% hits | P. falciparum luciferase reporter growth, 96 h | Potency, µM (titrated, usually from 28.7 µM), inactives show at the top dose activity change, negative = inhibition, most hits filed as inhibitors; further: on the % scale 0 is the no-effect control and ±100 the full control effect
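P. falciparum expressing integrated firefly luciferase grown in erythrocytes (2% hematocrit, 0.05% parasitemia final) with compounds for 96 hours at 37 C, 5% CO2. Growth inhibition read as loss of luminescence after adding luciferase detection reagent.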
AmpC inh detg – blocks E. coli AmpC beta-lactamase in detergent assay; Potency, µM (series often up to 114 µM), for the others: top-dose activity change, negative = inhibition, hits mostly inhibitors; 370,000 compounds, 0.041% hits; P00811; AmpC hydrolysis of nitrocefin, absorbance 480 nm, 0.01% Triton;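 further: 0% = no-compound wells and -100% = no-enzyme wells; nearly all actives have a fitted effect of over 25% in size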
Target sequence (P00811 whole entry, looked up): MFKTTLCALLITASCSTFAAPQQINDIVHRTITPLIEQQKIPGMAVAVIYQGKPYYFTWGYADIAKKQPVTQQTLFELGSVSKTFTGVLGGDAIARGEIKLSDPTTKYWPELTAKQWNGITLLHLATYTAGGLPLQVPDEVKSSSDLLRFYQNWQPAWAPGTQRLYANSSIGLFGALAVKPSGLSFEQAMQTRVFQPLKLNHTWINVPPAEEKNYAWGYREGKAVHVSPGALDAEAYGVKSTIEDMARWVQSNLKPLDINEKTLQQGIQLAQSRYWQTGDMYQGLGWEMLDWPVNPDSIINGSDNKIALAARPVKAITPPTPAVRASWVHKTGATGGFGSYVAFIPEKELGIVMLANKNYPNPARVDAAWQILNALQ
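AmpC (5.3 nM in the dispensed reagent) in 20 mM phosphate pH 7.0 with 0.01% (detergent screen) or 0.0001% Triton X-100 was preincubated with compounds for 15 min at room temperature. Nitrocefin was then added from an 800 uM solution, and hydrolysis was followed at 480 nm.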
SARS PLP yeast – inhibitors of SARS-CoV papain-like protease in yeast | AID 485353 | S. cerevisiae expressing SARS-CoV PLpro, growth rescue | Potency, µM (series often up to 32.9 µM), for the others: top-dose activity, positive = growth rescue, most hits filed as activators | 330,000 compounds, 0.19% hits; calls by dose curve; further: 0% is about no effect; nearly all actives have a fitted effect of over 55% in size
AmpC no deterg – blocks E. coli AmpC beta-lactamase in detergent-free assay; AID 485341; AmpC nitrocefin hydrolysis, absorbance 480 nm, 0.0001% Triton; 330,000 compounds, 0.52% hits; Potency, µM (titrated, usually from 57.1 µM), without a hit: top-dose activity change, negative = inhibition, usual class: inhibitors;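 further: plate controls were no compound for no effect and no enzyme for full effect; nearly all actives have a fitted effect of over 20% in size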
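AmpC (5.3 nM in the dispensed reagent) in 20 mM phosphate pH 7.0 with 0.01% (detergent screen) or 0.0001% Triton X-100 was preincubated with compounds for 15 min at room temperature. Nitrocefin was then added from an 800 uM solution, and hydrolysis was followed at 480 nm.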
Sm TGR inh – blocks Schistosoma mansoni thioredoxin glutathione reductase; Q962Y6; purified TGR, DTNB reduction, TNB absorbance 405 nm; Potency, µM (titrated, usually from 114 µM), inactives show at the highest dose activity change, negative = inhibition, actives largely listed as inhibitors; 360,000 compounds, 3% hits; AID 485364; further: on the % scale 0 is the no-effect control and ±100 the full control effect; nearly all actives have a fitted effect of over 60% in size
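TGR 20 nM + NADPH 100 uM (dispensed conc.), cpd preinc 15 min RT; start with NADPH (500 uM addition) then DTNB (15 mM addition). Kinetic TNB absorbance, 405 nm filter. Four-parameter Hill fit across titration.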
Starred values were filed as active, the others as inactive; ? = inconclusive; . = no result shown; [ ] = another dose, or the depositor's remark. Unless noted, the call rests on the fitted dose curve; in most records, active means well fitted curve in the direction sought with a large enough effect; inconclusive means small, poorly fitted or top-dose-only effect, or another doubt; inactive means no such curve, though single readings can be large; an effect the other way counts as inactive or inconclusive. Potency means the concentration at half of the fitted maximal effect.

SMILES	Pf growth 48h	Pf growth 96h	AmpC inh detg	SARS PLP yeast	AmpC no deterg	Sm TGR inh
COc1ccc(NC(=O)c2cc(S(=O)(=O)N3CCc4ccccc43)cn2C)c(OC)c1	?	0%	-9%	10%	2%	4%
CCc1ccc(-n2c(=O)c3c4c(sc3n(Cc3ccccc3C#N)c2=O)CCC4)cc1	.	.	0%	.	.	-2%
CCCCC(CC)COC(=O)c1ccccc1C(=O)OCC(CC)CCCC (centres undefined)	?	-1%	-16%	.	-18%	-6%
O=C(c1csc(Nc2ccccc2Cl)n1)N1CCCC1	21%	2.3µM*	-2%	-14%	-8%	-9%
COc1ccc(S(=O)(=O)n2ccc(-c3ccc4c(c3)CCC(C)(C)O4)n2)cc1	10µM*	9.3µM*	0%	1%	-20%	15%
O=C(NC(=S)Nc1cccnc1)c1ccccc1	65%	14%	-5%	-5%	-9%	22µM*
Cc1ccc(-c2nc3c(c(=O)[nH]c(=O)n3CC(C)C)n2CC(C)C)cc1[N+](=O)[O-]	?	?	-10%	-5%	16%	9%
COc1ccc(OC)c(C(C(=O)NC2CCCCC2)N(C(=O)c2snc(C(N)=O)c2N)c2ccccc2OC)c1 (centres undefined)	2.6µM*	0%	0%	1%	23%	-5%
CCOC(=O)c1sc(NC(=O)CSC(=S)N2CCN(C)CC2)nc1C	8.3µM*	?	1%	0%	37%	6%
Cc1ccc(S(=O)(=O)c2cn(C)c3cc(N4CCCCCC4)c(F)cc3c2=O)cc1	.	.	2%	.	.	-4%
O=C(NC1(O)C(=O)c2ccccc2C1=O)c1c(Cl)cccc1Cl	2.9µM*	33%	-3%	1%	-19%	-12%
CC1CCN(C(=S)Nc2ccc(F)cc2)CC1	4%	0%	-4%	?	-26%	-6%
CCC(CC)NC(=O)CON=C1c2ccccc2-c2ccccc21	13µM*	13µM*	0%	23%	-27%	4%
O=S1(=O)CCOC[C@H](CC2CCCCC2)N1Cc1ccccc1Br	-16%	0%	0%	-11%	2%	2%
Cc1ccc(C(=O)Nc2ccc(C(=O)N3CCCCC3)cc2)o1	32%	-1%	-14%	-13%	-10%	4%
CCOC(=O)c1c(C(=O)OCC)c(C)n(CCc2ccccc2)c1C	?	9.3µM*	-14%	16%	36%	15%
COc1ccccc1C(=O)Nc1ccccc1OCc1cc(=O)n2c(C)csc2n1	.	.	3%	.	.	-1%
COc1cccc(CNC(=O)c2cc3oc4ccccc4c3n2C)c1OC	.	9.3µM*	2%	-1%	1%	2%
O=C(Nc1ccc(Br)c2ccccc12)c1ccc2ccccc2c1O	12µM*	9.3µM*	-4%	-12%	-34%	?
Cc1cccc(N2C(=O)c3cccc4c(N)ccc(c34)C2=O)c1	-21%	?	4%	2%	-54%	-6%
CCn1c(CCC(=O)Nc2nc3c(s2)CCCC3)nc2cc(S(=O)(=O)N(C)C)ccc21	0%	22%	5%	?	258%	-20%
COc1ccccc1NS(=O)(=O)c1ccc(NC(=O)CCNC(=O)c2ccco2)cc1	?	8.3µM*	-5%	-10%	-21%	-15%
CC(C)c1ccc(S(=O)(=O)N2CCC(n3c(C(F)(F)F)nc4cccnc43)CC2)cc1	.	.	2%	.	.	-3%
O=C(NCCCN1CCCC1)c1ccc2c(c1)N(Cc1ccccc1F)C(=O)c1ccccc1S2(=O)=O	10µM*	-18%	2%	-4%	47%	-1%
C/C(=N\S(=O)(=O)c1ccc(C)cc1)N(C)C	?	-15%	-4%	0%	-22%	-1%
SMILES	Pf growth 48h	Pf growth 96h	AmpC inh detg	SARS PLP yeast	AmpC no deterg	Sm TGR inh
CCN(CC(=O)Nc1cc(Cl)ccc1OC)CC(=O)NC1CCS(=O)(=O)C1 (centres undefined)	-10%	5%	-14%	-2%	1%	0%
Nc1c(N(Cc2ccco2)C(=O)COc2ccccc2Cl)c(=O)[nH]c(=O)n1Cc1ccccc1	?	-20%	1%	1%	-17%	50µM*
Cc1[nH]c2ccccc2c1/C=C/c1nc2ccccc2c(=O)n1-c1cccc([N+](=O)[O-])c1	2.1µM*	3.7µM*	1%	8%	-19%	6%
O=C(Nc1ccc(Cl)cc1C(=O)O)c1ccc2c(c1)C(=O)N(Cc1ccco1)C2=O	-5%	11%	-13%	-1%	-17%	50µM*
Cc1ccc(C)c(Nc2ccc3nonc3c2[N+](=O)[O-])c1	-24%	?	8%	0%	-12%	?
COc1ccc(C2(c3ccc(OC)cc3)NC(=O)N(CC(=O)NCC(C)c3ccccc3)C2=O)cc1 (centres undefined)	12µM*	12µM*	-5%	1%	-5%	0%
Cc1ccc(OC(=O)C(F)(F)F)c2c1NCCC2	?	.	?	7%	-6%	32µM*
CC1(C)CC(N2CCN(CCO)CC2)=CC(=S)N1	0%	-8%	-1%	2%	-27%	40µM*
CC1(C)CCc2c([nH]c3ccccc3c2=O)O1	?	?	2%	0%	3%	1%
CCn1cnc2c1c(=O)n(CC(=O)N1CCc3ccccc31)c(=O)n2Cc1ccccc1	.	?	-11%	-6%	10%	-24%[11.4 µM]
COc1cc2c(cc1OC)C(COc1cc(C)cc(C)c1)N(C(=O)C(C)(C)C)CC2 (centres undefined)	.	.	4%	.	.	6%
COC(=O)CCCCCn1c(-c2ccccc2)cn2c3c(=O)n(C)c(=O)n(C)c3nc12	.	.	6%	.	.	1%
